For some assays here: Entries with a potency or affinity are not part of this list. Active and inactive are the calls of the source. Unless noted, no rule for the calls is given here.
Tests used:
[1] = antimalarial activity against Dd2 strain (AID 2302;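 active = growth inhibition above 50% at the single 2 µM test dose, taken to imply half-maximal potency below 2 µM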;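 also: 0% = DMSO untreated growth and 100% = chloroquine plus artemisinin killed control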); conditions: P. falciparum Dd2 in RBCs, LDH growth readout, 72 h; at 2 µM; hits give high values
[2] = human hepatoma cell viability loss – ATP luminescence, cytotoxicity control for P. falciparum antimalarial project, primary screen (AID 2303;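 active = inhibition above 50%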;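 also: 0% = DMSO wells and 100% = digitonin-killed cells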); conditions: HepG2 viability, 24-48 h, at 10 µM, hits give high values
[3] = biological target: L-lactate dehydrogenase (Plasmodium falciparum (isolate CDC / Honduras)) (UniProt Q27743); assay: PfLDH activity inhibition – cell lysate, 3D7 strain, counter-screen for P. falciparum growth inhibition project (AID 2304);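 also: 0% = vehicle and 100% = reference inhibitor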; conditions: P. falciparum 3D7 crude extract, LDH APAD/NBT absorbance; at 2 µM; hits give high values
[4] = inhibition of 3D7 malaria parasite growth – strain 3D7 (AID 2306);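 also: 0% = DMSO wells and 100% = chloroquine plus artemisinin control wells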; conditions: P. falciparum 3D7 erythrocytic growth, LDH absorbance, 72 h; at 2 µM; hits give high values
[5] = biological target: Calcium-dependent protein kinase 1 (Plasmodium falciparum (isolate 3D7)) (UniProt P62344); assay: PfCDPK1 kinase inhibitors, biochemical, TCAMS library (AID 1159585; cut-off not given, nearly all actives have IC50 up to about 0.98 µM;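 also: inhibitors leave more ATP so luminescence rises with inhibition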); conditions: recombinant PfCDPK1, Kinase-Glo ATP depletion luminescence
[6] = biological target: Plasmodium falciparum protein kinase 6 (PK6, PF3D7_1337100) (UniProt Q8IDW1); assay: PfPK6 kinase inhibitors, biochemical, TCAMS library (AID 1159586); conditions: recombinant PfPK6, Kinase-Glo ATP depletion luminescence
[7] = biological target: Protein kinase 7 (PK7), Plasmodium falciparum 3D7 (PF3D7_0213400) (UniProt Q7YTF7); assay: inhibition of Plasmodium PK7 catalytic activity – biochemical, TCAMS antimalarial set, Kinase-Glo luminescence (AID 1159587); conditions: recombinant PfPK7, Kinase-Glo ATP depletion luminescence
[8] = biological target: Calcium-dependent protein kinase 4 (Plasmodium falciparum (isolate 3D7)) (UniProt Q8IBS5); assay: PfCDPK4 kinase inhibitors, biochemical, TCAMS library (AID 1159588; cut-off not given, nearly all actives have IC50 up to about 0.91 µM); conditions: recombinant PfCDPK4, Kinase-Glo ATP depletion luminescence
Chain of Calcium-dependent protein kinase 4 (Plasmodium falciparum (isolate 3D7)) (Q8IBS5 whole entry, looked up): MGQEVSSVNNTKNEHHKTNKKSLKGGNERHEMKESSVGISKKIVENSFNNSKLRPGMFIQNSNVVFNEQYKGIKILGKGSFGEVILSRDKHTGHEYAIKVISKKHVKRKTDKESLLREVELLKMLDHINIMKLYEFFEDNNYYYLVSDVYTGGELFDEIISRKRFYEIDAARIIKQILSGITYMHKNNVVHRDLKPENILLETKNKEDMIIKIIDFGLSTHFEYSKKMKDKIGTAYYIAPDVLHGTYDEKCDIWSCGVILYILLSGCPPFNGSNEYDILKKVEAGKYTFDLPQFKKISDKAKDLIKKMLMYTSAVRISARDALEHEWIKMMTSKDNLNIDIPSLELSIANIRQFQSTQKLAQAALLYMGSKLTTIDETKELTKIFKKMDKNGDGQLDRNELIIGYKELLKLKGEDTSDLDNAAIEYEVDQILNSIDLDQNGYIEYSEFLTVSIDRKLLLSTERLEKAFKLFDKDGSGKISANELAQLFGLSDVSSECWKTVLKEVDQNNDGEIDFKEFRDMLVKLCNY

Chain of Plasmodium falciparum protein kinase 6 (PK6, PF3D7_1337100) (Q8IDW1 1-305): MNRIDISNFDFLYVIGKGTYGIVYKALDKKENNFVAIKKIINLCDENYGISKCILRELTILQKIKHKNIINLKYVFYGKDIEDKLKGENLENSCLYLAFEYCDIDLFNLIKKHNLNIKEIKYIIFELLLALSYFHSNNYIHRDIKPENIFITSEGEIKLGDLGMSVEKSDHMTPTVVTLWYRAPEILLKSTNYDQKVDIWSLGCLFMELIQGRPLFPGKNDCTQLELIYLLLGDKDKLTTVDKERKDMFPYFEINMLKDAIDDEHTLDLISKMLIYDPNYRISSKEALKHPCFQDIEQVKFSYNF
Chain of L-lactate dehydrogenase (Plasmodium falciparum (isolate CDC / Honduras)) (Q27743 whole entry, looked up): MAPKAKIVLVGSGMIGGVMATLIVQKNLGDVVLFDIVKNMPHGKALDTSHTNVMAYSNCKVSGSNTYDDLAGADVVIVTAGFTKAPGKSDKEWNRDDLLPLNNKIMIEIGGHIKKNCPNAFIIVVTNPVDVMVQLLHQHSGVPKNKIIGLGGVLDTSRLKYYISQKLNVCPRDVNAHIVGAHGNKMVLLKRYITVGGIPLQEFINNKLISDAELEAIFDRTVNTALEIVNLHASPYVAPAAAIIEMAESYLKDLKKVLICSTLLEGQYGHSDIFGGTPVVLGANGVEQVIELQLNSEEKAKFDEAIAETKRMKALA
Chain of Calcium-dependent protein kinase 1 (Plasmodium falciparum (isolate 3D7)) (P62344 whole entry, looked up): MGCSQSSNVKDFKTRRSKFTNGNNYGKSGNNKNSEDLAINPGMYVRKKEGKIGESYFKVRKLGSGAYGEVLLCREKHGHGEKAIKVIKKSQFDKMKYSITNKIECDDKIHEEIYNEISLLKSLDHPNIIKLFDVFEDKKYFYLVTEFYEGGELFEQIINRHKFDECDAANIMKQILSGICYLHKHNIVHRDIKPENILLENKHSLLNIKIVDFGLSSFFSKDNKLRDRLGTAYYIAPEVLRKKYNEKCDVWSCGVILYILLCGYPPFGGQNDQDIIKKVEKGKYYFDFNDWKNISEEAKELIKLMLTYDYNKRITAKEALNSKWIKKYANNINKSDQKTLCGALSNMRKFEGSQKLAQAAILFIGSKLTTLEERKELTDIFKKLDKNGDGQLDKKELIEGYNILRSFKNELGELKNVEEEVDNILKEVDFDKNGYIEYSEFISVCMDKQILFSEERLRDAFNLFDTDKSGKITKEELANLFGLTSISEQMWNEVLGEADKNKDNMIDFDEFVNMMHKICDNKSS
Chain of Protein kinase 7 (PK7), Plasmodium falciparum 3D7 (PF3D7_0213400) (Q7YTF7 1-343): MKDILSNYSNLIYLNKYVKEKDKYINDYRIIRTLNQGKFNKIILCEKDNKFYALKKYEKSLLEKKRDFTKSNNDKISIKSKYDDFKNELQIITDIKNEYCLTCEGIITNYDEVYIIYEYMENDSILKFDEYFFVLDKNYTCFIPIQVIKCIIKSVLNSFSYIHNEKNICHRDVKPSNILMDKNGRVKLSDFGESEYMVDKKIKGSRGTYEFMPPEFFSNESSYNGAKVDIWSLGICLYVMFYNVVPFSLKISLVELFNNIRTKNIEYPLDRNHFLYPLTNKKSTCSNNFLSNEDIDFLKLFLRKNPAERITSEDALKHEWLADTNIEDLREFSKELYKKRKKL

CN(C)CCN(Cc1ccc(-c2ccc(CNCCc3ccccc3)cc2)nc1)C(=O)CCC1CCCC1
active: growth inhibition [1] 89% | inhibition [2] 98% | growth inhibition [4] 96%
inactive: inhibition [3] -3% | outcome [5] | outcome [6] | outcome [7] | outcome [8]

CCN(CC)c1ccc2nc(N)nc(N)c2c1Cl
active: inhibition [2] 62% | growth inhibition [4] 92%
inactive: growth inhibition [1] 1% | inhibition [3] -5% | outcome [5] | outcome [6] | outcome [7] | outcome [8]

CC(C)C[C@H](NC(=O)c1cc2ccccc2s1)C(=O)N[C@H]1CCN(Cc2ccc(I)c(OC3CCN(C)C3)c2)C1 (stereo not given in full)
inactive: inhibition [3] 4% | outcome [5] | outcome [6] | outcome [7] | outcome [8]
active: growth inhibition [1] 95% | inhibition [2] 99% | growth inhibition [4] 100%

CC(Cc1ccc(COc2ccc(CC(CO)NCCc3cccc(Cl)c3)cc2)cc1)NCCc1cccc(Cl)c1 (stereo not given)
active: growth inhibition [1] 86% | inhibition [2] 99% | growth inhibition [4] 101%
inactive: inhibition [3] 5% | outcome [5] | outcome [6] | outcome [7] | outcome [8]

OC(COCc1ccc(-c2ccccc2)cc1)CN1CCCCC1 (stereo not given)
inactive: inhibition [2] 13% | inhibition [3] -1% | outcome [5] | outcome [6] | outcome [7] | outcome [8]
active: growth inhibition [1] 75% | growth inhibition [4] 99%

O=C(Nc1cccc(-c2cccc(-c3nc4ccccc4[nH]3)c2)c1)c1ccncc1
active: growth inhibition [4] 99%
inactive: growth inhibition [1] 38% | inhibition [2] 27% | inhibition [3] -4% | outcome [5] | outcome [6] | outcome [7] | outcome [8]

O=C(OCC1CCN(Cc2ccccc2)C1)c1ccc(Cl)cc1 (stereo not given)
active: growth inhibition [4] 100%
inactive: growth inhibition [1] 4% | inhibition [2] -3% | inhibition [3] 3% | outcome [5] | outcome [6] | outcome [7] | outcome [8]

Clc1cccc(Nc2ccc3c(N4CCCCC4)ncnc3n2)c1
active: growth inhibition [1] 93% | inhibition [2] 54% | growth inhibition [4] 97%
inactive: inhibition [3] 0% | outcome [5] | outcome [6] | outcome [7] | outcome [8]

CCOc1cc(C(=O)Nc2ccc3nc(N(CC)CC)cc(C)c3c2)cc(OCC)c1OCC
inactive: growth inhibition [1] 9% | inhibition [2] 16% | inhibition [3] -2% | outcome [5] | outcome [6] | outcome [7] | outcome [8]
active: growth inhibition [4] 98%

CCCC(C)c1cnc2nc(N)nc(N)c2c1C (stereo not given)
inactive: growth inhibition [1] 1% | inhibition [3] 3% | outcome [5] | outcome [6] | outcome [7] | outcome [8]
active: inhibition [2] 67% | growth inhibition [4] 95%

O=C(N[C@@H](Cc1ccccc1)C(=O)O)c1cc(-c2ccc(F)cc2)no1 (tested in a mixture with another compound)
active: growth inhibition [4] 96%
inactive: growth inhibition [1] 49% | inhibition [2] -2% | inhibition [3] -3% | outcome [5] | outcome [6] | outcome [7] | outcome [8]

NC(=O)c1ccc(-n2cnc3cc(F)ccc32)cc1OCc1ccccc1C(F)(F)F (tested in a mixture with another compound)
active: growth inhibition [1] 93% | inhibition [2] 55% | growth inhibition [4] 97%
inactive: inhibition [3] 3% | outcome [5] | outcome [6] | outcome [7] | outcome [8]

CCn1c2ccccc2c2cc(Cc3cnc(N)nc3N)ccc21
active: growth inhibition [4] 94%
inactive: growth inhibition [1] -2% | inhibition [2] 28% | inhibition [3] 5% | outcome [5] | outcome [6] | outcome [7] | outcome [8]

COc1ccc(CC(Cc2ccc(OC)cc2)NCC(O)c2cccc(Cl)c2)cc1 (stereo not given)
inactive: inhibition [2] 11% | inhibition [3] -4% | outcome [5] | outcome [6] | outcome [7] | outcome [8]
active: growth inhibition [1] 98% | growth inhibition [4] 100%

CC(CN1CCN(C)CC1)C(=O)Nc1cccc(-c2ccc(-c3nc4ccccc4[nH]3)cc2)c1 (stereo not given)
active: growth inhibition [4] 95%
inactive: growth inhibition [1] 38% | inhibition [2] 2% | inhibition [3] -1% | outcome [5] | outcome [6] | outcome [7] | outcome [8]

O=C1OC(c2ccccc2)(c2ccccc2)CN1CC1CCN(Cc2ccc(O)c(Cl)c2)CC1
active: growth inhibition [1] 90% | growth inhibition [4] 98%
inactive: inhibition [2] 26% | inhibition [3] -1% | outcome [5] | outcome [6] | outcome [7] | outcome [8]

CCCc1cc(N2CCC(N3CCCC3)CC2)nc(Nc2ccc(Cl)cc2)n1
active: growth inhibition [4] 96%
inactive: growth inhibition [1] 9% | inhibition [2] 29% | inhibition [3] -2% | outcome [5] | outcome [6] | outcome [7] | outcome [8]

Oc1ccc(CCNc2nc(NCc3ccccc3-c3ccc(F)cc3)nc(N3CCNCC3)n2)cc1
inactive: growth inhibition [1] 24% | inhibition [2] 15% | inhibition [3] 0% | outcome [5] | outcome [6] | outcome [7] | outcome [8]
active: growth inhibition [4] 92%

CS(=O)(=O)c1ccc2nc(-c3cc(-c4ccc(OCCN5CCOCC5)cc4)cnc3N)[nH]c2c1
inactive: inhibition [2] 43% | inhibition [3] -4% | outcome [5] | outcome [6] | outcome [7] | outcome [8]
active: growth inhibition [1] 99% | growth inhibition [4] 100%

COc1cc(NC(=O)/C=C/c2ccccc2Cl)cc(OCCN2CCC(O)(c3ccccc3)CC2)c1
active: growth inhibition [4] 102%
inactive: growth inhibition [1] 46% | inhibition [2] 48% | inhibition [3] -1% | outcome [5] | outcome [6] | outcome [7] | outcome [8]

CC(C)(C)OC(=O)N1CCN(c2ccccc2NC(=O)c2cccc(C(F)(F)F)c2Oc2ccc(F)cc2)CC1
active: growth inhibition [4] 100%
inactive: growth inhibition [1] 9% | inhibition [2] 3% | inhibition [3] -8% | outcome [5] | outcome [6] | outcome [7] | outcome [8]

CCN1CCN(CCCNc2c3ccccc3nc3ccccc23)CC1
inactive: growth inhibition [1] 3% | inhibition [2] 44% | inhibition [3] -1% | outcome [5] | outcome [6] | outcome [7] | outcome [8]
active: growth inhibition [4] 100%

COc1cccc2c(NN=Cc3cccc(Cl)c3)cc(C)nc12
inactive: inhibition [2] 3% | inhibition [3] 2% | outcome [5] | outcome [6] | outcome [7] | outcome [8]
active: growth inhibition [1] 75% | growth inhibition [4] 101%

CC(C)c1ccc(CN2CCC(NC(=O)c3ccc(-c4ccccc4F)s3)CC2)cc1
active: growth inhibition [4] 81%
inactive: growth inhibition [1] 13% | inhibition [2] 46% | inhibition [3] 2% | outcome [5] | outcome [6] | outcome [7] | outcome [8]

COc1ccccc1-c1ccc2nnc(SCC(=O)Nc3ccc4c(c3)OCCO4)n2n1
active: growth inhibition [4] 99%
inactive: growth inhibition [1] 5% | inhibition [2] 9% | inhibition [3] -7% | outcome [5] | outcome [6] | outcome [7] | outcome [8]

Cc1ccc2nc(-c3cc(-c4cccc(CCN5CCOCC5)c4)cnc3N)[nH]c2c1
active: growth inhibition [1] 99% | inhibition [2] 50% | growth inhibition [4] 101%
inactive: inhibition [3] -5% | outcome [5] | outcome [6] | outcome [7] | outcome [8]

COC(=O)CCCCOc1c(OC)cc(Cc2cnc(N)nc2N)cc1OC
active: growth inhibition [4] 93%
inactive: growth inhibition [1] -2% | inhibition [2] -2% | inhibition [3] -2% | outcome [5] | outcome [6] | outcome [7] | outcome [8]

N=C(N)c1cc(Br)cc(NC(=O)Nc2cc(Br)cc(C(=N)N)c2)c1
inactive: inhibition [2] 0% | inhibition [3] -4% | outcome [5] | outcome [6] | outcome [7] | outcome [8]
active: growth inhibition [1] 76% | growth inhibition [4] 93%

FC(F)(F)c1ccc2nc(-c3ccc(-c4ccc(CNCCN5CCNCC5)cc4)cc3)[nH]c2c1
inactive: inhibition [2] 13% | inhibition [3] -4% | outcome [5] | outcome [6] | outcome [7] | outcome [8]
active: growth inhibition [1] 74% | growth inhibition [4] 92%

Cc1ccc(NC(=O)Nc2ccccc2)cc1-c1ccc(C(=O)Nc2ccncc2)cc1
active: growth inhibition [1] 52% | inhibition [2] 67% | growth inhibition [4] 99%
inactive: inhibition [3] 0% | outcome [5] | outcome [6] | outcome [7] | outcome [8]

CCCC1(NC[C@@H](O)[C@H](Cc2ccccc2)NC(=O)c2cc(NCC)cc(N3CCCCS3(=O)=O)c2)CCCCC1
active: growth inhibition [1] 98% | growth inhibition [4] 101%
inactive: inhibition [2] 4% | inhibition [3] -4% | outcome [5] | outcome [6] | outcome [7] | outcome [8]

N#Cc1ccc(CN2CCCN(Cc3cccc(NC(=O)c4ccc(-c5ccccc5)cc4)c3)CC2)cc1
active: growth inhibition [4] 88%
inactive: growth inhibition [1] 12% | inhibition [2] 33% | inhibition [3] 0% | outcome [5] | outcome [6] | outcome [7] | outcome [8]

O=c1cc(NCCC(CNCc2cc3ccccc3o2)NCc2cc(Br)cc(Br)c2)[nH]c2ccccc12 (stereo not given)
active: growth inhibition [1] 94% | growth inhibition [4] 100%
inactive: inhibition [2] 6% | inhibition [3] 2% | outcome [5] | outcome [6] | outcome [7] | outcome [8]

Nc1nccc2ccc(-c3ccc4ncccc4c3)cc12
active: growth inhibition [1] 100% | inhibition [2] 97% | growth inhibition [4] 100%
inactive: inhibition [3] -7% | outcome [5] | outcome [6] | outcome [7] | outcome [8]

COc1ccc2nccc(N(C)CC3(O)CCC(NCc4ccc5c(n4)NC(=O)CS5)CC3)c2n1 (stereo not given)
inactive: growth inhibition [1] 23% | inhibition [2] 1% | inhibition [3] -1% | outcome [5] | outcome [6] | outcome [7] | outcome [8]
active: growth inhibition [4] 98%

COc1cc(Nc2ccnc3ccc(C(F)(F)F)cc23)cc(OC)c1OC
active: growth inhibition [1] 100% | growth inhibition [4] 101%
inactive: inhibition [2] 15% | inhibition [3] 1% | outcome [5] | outcome [6] | outcome [7] | outcome [8]

CCN(CC)CCNc1ccnc2[nH]c3ccc(C)cc3c12
active: growth inhibition [1] 81% | growth inhibition [4] 102%
inactive: inhibition [2] 9% | inhibition [3] -3% | outcome [5] | outcome [6] | outcome [7] | outcome [8]

CC(=O)Nc1ccc(C(=O)Nc2ccc(-c3cccc(-c4nc5c(C)cccc5[nH]4)c3)cc2)cn1
active: growth inhibition [1] 74% | growth inhibition [4] 99%
inactive: inhibition [2] 36% | inhibition [3] -7% | outcome [5] | outcome [6] | outcome [7] | outcome [8]

Cc1ccccc1-c1cc(=O)c2cc(NC(=O)c3cccs3)ccc2o1
inactive: inhibition [2] 22% | inhibition [3] -4% | outcome [5] | outcome [6] | outcome [7] | outcome [8]
active: growth inhibition [1] 95% | growth inhibition [4] 96%

CO/C(=C\C=C\c1cc2cc(Cl)c(Cl)cc2[nH]1)C(=O)NCCCN1CCN(c2cccc(CCCO)c2)CC1
active: inhibition [2] 66% | growth inhibition [4] 90%
inactive: growth inhibition [1] 36% | inhibition [3] 3% | outcome [5] | outcome [6] | outcome [7] | outcome [8]

Source: PubChem BioAssay
